# Data taken from the supplement of paper PMC4466140.
# Target: AgAbp1
# Test: SPOT peptide array binding signal intensity (averaged, normalized) (arbitrary units (background-subtracted, floor 0; scale differs between SH3 domains)); higher = stronger binding of the SH3 domain to the peptide
# Description: (§1)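 GST-tagged SH3 domains from S. cerevisiae (Sc), A. gossypii (Ag), C. albicans (Ca) and S. pombe (Sp) were incubated at 10 ug/ml overnight at 4 C on cellulose SPOT membranes carrying 292 synthetic 15-mer peptides mined from the S. cerevisiae proteome (cysteines replaced by serines). Binding was detected with anti-GST antibody, HRP secondary and chemiluminescence, quantified with Genespotter, and reported as normalized spot intensities averaged over biological replicates.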
row,Binder,SPOT peptide array binding signal intensity
1,GQYRRTIVIPRRFFT,24.5

# Target: AgBbc1
# Test: as above
# Description: as §1
row,Binder,SPOT peptide array binding signal intensity
1,GQYRRTIVIPRRFFT,25.5

# Target: AgBem1-D1
# Test: as above
# Description: as §1
row,Binder,SPOT peptide array binding signal intensity
1,GQYRRTIVIPRRFFT,52

# Target: AgBzz1-D1
# Test: as above
# Description: as §1
row,Binder,SPOT peptide array binding signal intensity
1,GQYRRTIVIPRRFFT,42.5

# Target: AgBzz1-D2
# Test: as above
# Description: as §1
row,Binder,SPOT peptide array binding signal intensity
1,GQYRRTIVIPRRFFT,21

# Target: AgCyk3
# Test: as above
# Description: as §1
row,Binder,SPOT peptide array binding signal intensity
1,GQYRRTIVIPRRFFT,42.5

# Target: AgFus1
# Test: as above
# Description: as §1
row,Binder,SPOT peptide array binding signal intensity
1,GQYRRTIVIPRRFFT,619

# Target: AgHof1
# Test: as above
# Description: as §1
row,Binder,SPOT peptide array binding signal intensity
1,GQYRRTIVIPRRFFT,68

# Target: AgHse1
# Test: as above
# Description: as §1
row,Binder,SPOT peptide array binding signal intensity
1,GQYRRTIVIPRRFFT,478

# Target: AgLsb1
# Test: as above
# Description: as §1
row,Binder,SPOT peptide array binding signal intensity
1,GQYRRTIVIPRRFFT,10

# Target: AgLsb4
# Test: as above
# Description: as §1
row,Binder,SPOT peptide array binding signal intensity
1,GQYRRTIVIPRRFFT,211

# Target: AgMyo5
# Test: as above
# Description: as §1
row,Binder,SPOT peptide array binding signal intensity
1,GQYRRTIVIPRRFFT,2.25

# Target: AgNbp2
# Test: as above
# Description: as §1
row,Binder,SPOT peptide array binding signal intensity
1,GQYRRTIVIPRRFFT,56.5

# Target: AgRvs167
# Test: as above
# Description: as §1
row,Binder,SPOT peptide array binding signal intensity
1,GQYRRTIVIPRRFFT,14.8

# Target: AgSho1
# Test: as above
# Description: as §1
row,Binder,SPOT peptide array binding signal intensity
1,GQYRRTIVIPRRFFT,255

# Target: AgSla1-D1-D2
# Test: as above
# Description: as §1
row,Binder,SPOT peptide array binding signal intensity
1,GQYRRTIVIPRRFFT,763

# Target: AgSla1-D3
# Test: as above
# Description: as §1
row,Binder,SPOT peptide array binding signal intensity
1,GQYRRTIVIPRRFFT,11

# Target: CaAbp1-D1
# Test: as above
# Description: as §1
row,Binder,SPOT peptide array binding signal intensity
1,GQYRRTIVIPRRFFT,168

# Target: CaAbp1-D2
# Test: as above
# Description: as §1
row,Binder,SPOT peptide array binding signal intensity
1,GQYRRTIVIPRRFFT,172

# Target: CaBbc1
# Test: as above
# Description: as §1
row,Binder,SPOT peptide array binding signal intensity
1,GQYRRTIVIPRRFFT,128

# Target: CaBem1-D1
# Test: as above
# Description: as §1
row,Binder,SPOT peptide array binding signal intensity
1,GQYRRTIVIPRRFFT,24.5

# Target: CaBzz1-D1
# Test: as above
# Description: as §1
row,Binder,SPOT peptide array binding signal intensity
1,GQYRRTIVIPRRFFT,60

# Target: CaBzz1-D2
# Test: as above
# Description: as §1
row,Binder,SPOT peptide array binding signal intensity
1,GQYRRTIVIPRRFFT,45

# Target: CaCyk3
# Test: as above
# Description: as §1
row,Binder,SPOT peptide array binding signal intensity
1,GQYRRTIVIPRRFFT,81

# Target: CaFus1
# Test: as above
# Description: as §1
row,Binder,SPOT peptide array binding signal intensity
1,GQYRRTIVIPRRFFT,2340

# Target: CaHof1
# Test: as above
# Description: as §1
row,Binder,SPOT peptide array binding signal intensity
1,GQYRRTIVIPRRFFT,5

# Target: CaHse1
# Test: as above
# Description: as §1
row,Binder,SPOT peptide array binding signal intensity
1,GQYRRTIVIPRRFFT,45.8

# Target: CaLsb1
# Test: as above
# Description: as §1
row,Binder,SPOT peptide array binding signal intensity
1,GQYRRTIVIPRRFFT,7

# Target: CaLsb4
# Test: as above
# Description: as §1
row,Binder,SPOT peptide array binding signal intensity
1,GQYRRTIVIPRRFFT,94.5

# Target: CaMyo5
# Test: as above
# Description: as §1
row,Binder,SPOT peptide array binding signal intensity
1,GQYRRTIVIPRRFFT,46.5

# Target: CaNbp2
# Test: as above
# Description: as §1
row,Binder,SPOT peptide array binding signal intensity
1,GQYRRTIVIPRRFFT,564

# Target: CaRvs167
# Test: as above
# Description: as §1
row,Binder,SPOT peptide array binding signal intensity
1,GQYRRTIVIPRRFFT,191

# Target: CaRvs167-3
# Test: as above
# Description: as §1
row,Binder,SPOT peptide array binding signal intensity
1,GQYRRTIVIPRRFFT,1390

# Target: CaSho1
# Test: as above
# Description: as §1
row,Binder,SPOT peptide array binding signal intensity
1,GQYRRTIVIPRRFFT,1460

# Target: CaSla1-D1-D2
# Test: as above
# Description: as §1
row,Binder,SPOT peptide array binding signal intensity
1,GQYRRTIVIPRRFFT,60

# Target: CaSla1-D3
# Test: as above
# Description: as §1
row,Binder,SPOT peptide array binding signal intensity
1,GQYRRTIVIPRRFFT,89.8

# Target: ScAbp1
# Test: as above
# Description: as §1
row,Binder,SPOT peptide array binding signal intensity
1,GQYRRTIVIPRRFFT,71

# Target: ScBbc1
# Test: as above
# Description: as §1
row,Binder,SPOT peptide array binding signal intensity
1,GQYRRTIVIPRRFFT,2.5

# Target: ScBem1-D1
# Test: as above
# Description: as §1
row,Binder,SPOT peptide array binding signal intensity
1,GQYRRTIVIPRRFFT,9

# Target: ScBzz1-D1
# Test: as above
# Description: as §1
row,Binder,SPOT peptide array binding signal intensity
1,GQYRRTIVIPRRFFT,17.5

# Target: ScBzz1-D2
# Test: as above
# Description: as §1
row,Binder,SPOT peptide array binding signal intensity
1,GQYRRTIVIPRRFFT,78

# Target: ScCyk3
# Test: as above
# Description: as §1
row,Binder,SPOT peptide array binding signal intensity
1,GQYRRTIVIPRRFFT,108

# Target: ScFus1
# Test: as above
# Description: as §1
row,Binder,SPOT peptide array binding signal intensity
1,GQYRRTIVIPRRFFT,898

# Target: ScHof1
# Test: as above
# Description: as §1
row,Binder,SPOT peptide array binding signal intensity
1,GQYRRTIVIPRRFFT,4.75

# Target: ScHse1
# Test: as above
# Description: as §1
row,Binder,SPOT peptide array binding signal intensity
1,GQYRRTIVIPRRFFT,995

# Target: ScLsb1
# Test: as above
# Description: as §1
row,Binder,SPOT peptide array binding signal intensity
1,GQYRRTIVIPRRFFT,10.2

# Target: ScLsb2
# Test: as above
# Description: as §1
row,Binder,SPOT peptide array binding signal intensity
1,GQYRRTIVIPRRFFT,29

# Target: ScLsb3
# Test: as above
# Description: as §1
row,Binder,SPOT peptide array binding signal intensity
1,GQYRRTIVIPRRFFT,210

# Target: ScLsb4
# Test: as above
# Description: as §1
row,Binder,SPOT peptide array binding signal intensity
1,GQYRRTIVIPRRFFT,33

# Target: ScMyo3
# Test: as above
# Description: as §1
row,Binder,SPOT peptide array binding signal intensity
1,GQYRRTIVIPRRFFT,12.5

# Target: ScMyo5
# Test: as above
# Description: as §1
row,Binder,SPOT peptide array binding signal intensity
1,GQYRRTIVIPRRFFT,10

# Target: ScNbp2
# Test: as above
# Description: as §1
row,Binder,SPOT peptide array binding signal intensity
1,GQYRRTIVIPRRFFT,346

# Target: ScPex13
# Test: as above
# Description: as §1
row,Binder,SPOT peptide array binding signal intensity
1,GQYRRTIVIPRRFFT,15.2

# Target: ScRvs167
# Test: as above
# Description: as §1
row,Binder,SPOT peptide array binding signal intensity
1,GQYRRTIVIPRRFFT,69.3

# Target: ScSho1
# Test: as above
# Description: as §1
row,Binder,SPOT peptide array binding signal intensity
1,GQYRRTIVIPRRFFT,1020

# Target: ScSla1-D1-D2
# Test: as above
# Description: as §1
row,Binder,SPOT peptide array binding signal intensity
1,GQYRRTIVIPRRFFT,205

# Target: ScSla1-D3
# Test: as above
# Description: as §1
row,Binder,SPOT peptide array binding signal intensity
1,GQYRRTIVIPRRFFT,54.5

# Target: SpAbp1-D1
# Test: as above
# Description: as §1
row,Binder,SPOT peptide array binding signal intensity
1,GQYRRTIVIPRRFFT,242

# Target: SpBbc1
# Test: as above
# Description: as §1
row,Binder,SPOT peptide array binding signal intensity
1,GQYRRTIVIPRRFFT,12.5

# Target: SpBzz1-D1
# Test: as above
# Description: as §1
row,Binder,SPOT peptide array binding signal intensity
1,GQYRRTIVIPRRFFT,107

# Target: SpBzz1-D2
# Test: as above
# Description: as §1
row,Binder,SPOT peptide array binding signal intensity
1,GQYRRTIVIPRRFFT,4.5

# Target: SpCyk3
# Test: as above
# Description: as §1
row,Binder,SPOT peptide array binding signal intensity
1,GQYRRTIVIPRRFFT,21

# Target: SpHof1
# Test: as above
# Description: as §1
row,Binder,SPOT peptide array binding signal intensity
1,GQYRRTIVIPRRFFT,186

# Target: SpHof1-2
# Test: as above
# Description: as §1
row,Binder,SPOT peptide array binding signal intensity
1,GQYRRTIVIPRRFFT,50

# Target: SpHof1-3
# Test: as above
# Description: as §1
row,Binder,SPOT peptide array binding signal intensity
1,GQYRRTIVIPRRFFT,321

# Target: SpHse1
# Test: as above
# Description: as §1
row,Binder,SPOT peptide array binding signal intensity
1,GQYRRTIVIPRRFFT,573

# Target: SpLsb1
# Test: as above
# Description: as §1
row,Binder,SPOT peptide array binding signal intensity
1,GQYRRTIVIPRRFFT,5

# Target: SpLsb4
# Test: as above
# Description: as §1
row,Binder,SPOT peptide array binding signal intensity
1,GQYRRTIVIPRRFFT,131

# Target: SpMyo1
# Test: as above
# Description: as §1
row,Binder,SPOT peptide array binding signal intensity
1,GQYRRTIVIPRRFFT,4.75

# Target: SpNbp2
# Test: as above
# Description: as §1
row,Binder,SPOT peptide array binding signal intensity
1,GQYRRTIVIPRRFFT,287

# Target: SpPex13
# Test: as above
# Description: as §1
row,Binder,SPOT peptide array binding signal intensity
1,GQYRRTIVIPRRFFT,79.5

# Target: SpRvs167
# Test: as above
# Description: as §1
row,Binder,SPOT peptide array binding signal intensity
1,GQYRRTIVIPRRFFT,43

# Target: SpSla1-D1-D2
# Test: as above
# Description: as §1
row,Binder,SPOT peptide array binding signal intensity
1,GQYRRTIVIPRRFFT,6

# Target: SpSla1-D3
# Test: as above
# Description: as §1
row,Binder,SPOT peptide array binding signal intensity
1,GQYRRTIVIPRRFFT,47
